# Compounds without any hit were thinned out: in the full panel of roughly 83,000, 20% have a hit.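 Percent growth is the endpoint: 0 to 100 indicates growth inhibition (40 means 60% inhibition), 0 means no net growth, and negative values indicate cell death.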 Values without a mark were called inactive. Active and inactive are the calls of the source. How the source made its calls: active means growth percent below 10; inactive means the rest.
# What was measured:
# Test in all cases: NCI-60 one-dose screen, 48 h (100 = growth as untreated, 0 = no growth, -100 = all killed)
# Settings in all cases: 10 µM unless noted
# SK-MEL-2 melanoma = tested on: SK-MEL-2 melanoma
# EKVX NSCLC = tested on: EKVX NSCLC
# SN12C renal = tested on: SN12C renal
# UO-31 renal = tested on: UO-31 renal
# TK-10 renal = tested on: TK-10 renal
# ACHN renal = tested on: ACHN renal
# CAKI-1 renal = tested on: CAKI-1 renal
# A498 renal = tested on: A498 renal
# MOLT-4 leukemia = tested on: MOLT-4 leukemia
SMILES,growth (SK-MEL-2 melanoma),growth (EKVX NSCLC),growth (SN12C renal),growth (UO-31 renal),growth (TK-10 renal),growth (ACHN renal),growth (CAKI-1 renal),growth (A498 renal),growth (MOLT-4 leukemia)
N#CC1=C(NC=O)Oc2c(ccc3ccccc23)C1c1ccccc1 (stereo unspecified),29%,67.8%,39.7%,41%,54.6%,43.4%,26.5%,22.9%,39.5%
O=c1cc(C2NNC(=S)N2)c2ccc3ccccc3c2o1 (stereo unspecified),106%,64.5%,100%,70.6%,126%,94.7%,85.1%,88.1%,102%
CCCCCCCC/C=C\CCCCCCCCOc1ccccc1CC(=O)NCC[N+](C)(C)C,96.4%,83.4%,67.5%,79.6%,9.37% (active),68.2%,50.7%,100%,77.3%
O=[N+]([O-])c1ccc(-c2cc(-c3ccc(Nc4nc(Nc5ccc(Cl)cc5)nc(Nc5ccc(Cl)cc5)n4)cc3)no2)cc1,72.4%,92.9%,97.6%,78.8%,105%,94.5%,115%,88.2%,-19.7% (active)
CC1(C)OC2C(CO[Si](C)(C)C(C)(C)C)OC(n3c(I)c(C#C[Si](C)(C)C)c(=O)[nH]c3=O)C2O1 (stereo unspecified),82.1%,109%,85.7%,86.6%,109%,107%,-8.73% (active),102%,13.4%
COc1ccc(-c2nc3c(N)c(CO)c(C)nc3o2)cc1,105%,95.7%,106%,88.7%,85%,112%,97%,-10.8% (active),96.3%
CNC(=O)NCC1OC(n2cnc3c(NC(=O)Nc4ccccc4)ncnc32)C(O[Si](C)(C)C(C)(C)C)C1CC(=O)N(C)OC (stereo unspecified),-4.44% (active),21.4%,16.8%,-6.83% (active),7.05% (active),11.4%,43%,45.6%,-11.7% (active)
C=C1C(=O)O[C@H]2[C@H]1CC/C(COC(=O)C(=O)c1cn(C)c3ccc(OC)cc13)=C\CC[C@@]1(C)O[C@@H]21,-47.2% (active),-17.4% (active),-51% (active),-91.9% (active),-61.4% (active),-57.8% (active),-43.6% (active),-99.5% (active),-16.6% (active)
Cc1cccc(-c2nc(N(C)c3ccc4ncsc4c3)c3ccccc3n2)n1,85.1%,85%,93.6%,77.7%,105%,94.6%,77.5%,78.8%,76.4%
CC/C=C\C/C=C\C[C@H](O)C/C=C1/C(=O)C=C[C@@H]1C/C=C\CCCC(=O)O,23.2%,95.3%,16.9%,57%,79%,60.2%,37.8%,96.6%,7.61% (active)
CCSC1=NC2C(N(CC)C(=O)N2CC)N1/N=C/C=C/c1ccccc1[N+](=O)[O-] (stereo unspecified),50.3%,46.5%,19.8%,34.6%,70.6%,25.1%,19.5%,-5.18% (active),15.1%
O=C(COc1ccc(/C=C2\Oc3ccccc3C2=O)cc1)c1ccc(Cl)cc1,82.7%,98.8%,103%,110%,120%,104%,81.8%,112%,87.9%
O=C(/C=C/c1ccco1)c1ccc(Nc2nc(Nc3ccc(F)cc3)nc(Nc3ccc(Cl)cc3)n2)cc1,59.4%,75.5%,81.1%,85.3%,84%,89.1%,80%,30.8%,-99.1% (active)
O=C1C=C[C@]2(C[C@@H](c3cccc(C(F)(F)F)c3)O[C@@H](c3cccc(C(F)(F)F)c3)O2)O1,-26.7% (active),80.9%,0.629% (active),-77.3% (active),-85.5% (active),-49.4% (active),32.8%,31%,3.17% (active)
CN1CCN(C(=O)c2c3c(n4ccccc24)C(=O)c2ncccc2C3=O)CC1,80%,91.5%,45%,35.2%,89.3%,32%,35.7%,51.5%,103%
COc1cccc(Nc2nccc(Nc3ccc4[nH]ncc4c3)n2)c1,-37% (active),34%,20.2%,-62.1% (active),-77.7% (active),-3.17% (active),-30.8% (active),12.7%,-32.4% (active)
O=C(c1ccccc1)N1N=C(c2ccccc2)CC1c1nnc2n(Cc3ccccc3)c(=O)c3c4c(sc3n12)CCCC4 (stereo unspecified),77.6%,102%,120%,84.4%,111%,99.8%,99.3%,114%,88.8%
COc1ccc(-c2cc(-c3ccc(Nc4nc(Nc5ccc(Cl)cc5)nc(Nc5ccc(Cl)cc5)n4)cc3)nc(N)c2C#N)cc1,13.1%,-27.1% (active),58.3%,-46.7% (active),-67.3% (active),-59.5% (active),44.2%,65.7%,15.9%
COc1ccc2[nH]c(O)c(/C=c3/cc4c(c(-c5cc(OC)c(OC)c(OC)c5)n3)=Nc3ccccc3-4)c2c1,83%,81.3%,80.6%,51.5%,98%,72%,71.6%,43.3%,23.5%
COc1ccc2c(c1)CCCN2c1c2ccccc2nc2ccccc12,35.4%,45%,39.5%,29.8%,48.2%,24.5%,27.8%,-4.56% (active),15.4%
COc1ccc(CN2C(=O)C(Cl)=C(Nc3cccc(C(F)(F)F)c3)C2=O)cc1,81.7%,63.4%,72.8%,28.5%,88.2%,52.5%,37.4%,57.6%,11.9%
Cc1ccc(CCC(=O)Nc2ncc(Cc3cc(Cl)ccc3Cl)s2)o1,65%,41%,23.4%,32%,57%,28.8%,26.2%,6.53% (active),14%
c1cc2ccc3cc2cc1CNCCOCCNCc1ccc2ccc(cc2c1)CNCCOCCNC3,-63.5% (active),21.4%,-19.9% (active),73.7%,8.5% (active),70%,15.4%,31.7%,4.08% (active)
Cc1c2c(c(C)c3c1oc1cc(O)ccc13)C(=O)N(CCN1CCCCC1)C2=O,105%,101%,85.9%,74.9%,96.7%,84.3%,76.3%,106%,80.4%
COc1ccc(C(=O)/C=C/c2c(C(F)(F)F)nc3sccn23)cc1OC,80.4%,37.1%,29%,61.1%,58.1%,26.5%,2.75% (active),94.7%,-16.6% (active)
CCOC(=O)c1c2c(n3ccc(NC(=O)OC(C)(C)C)cc13)C(=O)c1ncccc1C2=O,9.26% (active),-39.8% (active),-31% (active),-76.4% (active),6.15% (active),-41% (active),-3.67% (active),-0.0751% (active),7.38% (active)
NS(=O)(=O)c1cnccc1Sc1ccncc1S(N)(=O)=O,119%,96.9%,100%,80%,99.6%,106%,98.2%,104%,86.3%
COc1ccc(C(=O)COc2ccc(/C=C3\Oc4ccccc4C3=O)cc2)cc1,103%,99%,97.2%,-44.4% (active),136%,101%,91%,106%,81.7%
CC1CC(C(C)(C)C)C(=O)C(C(C)(C)C)C1 (stereo unspecified),105%,101%,105%,96.2%,98.2%,105%,105%,93.4%,104%
